# About 4,900 (5%) of roughly 98,000 compounds were called active. This is one part of a sample in which actives are shown more often than they occur. Rule as the data show it: active = inhibition above about 30%; inactive = the rest.
# Assay: growth inhibition of yeast control strain, primary screen, counter-screen for post-Golgi transport modulator project (AID 738)
# Conditions: efflux-deficient yeast background strain, growth absorbance A615, 16 h; at 10 µM; hits give high values
row,Structure (SMILES),inhibition
1,O=C(Nc1ccc(Oc2ccccc2)cc1)c1ccco1,-0.32% (inactive)
2,CC(CN1CCOCC1)c1ccccc1 (stereo not given),5.77% (inactive)
3,CCC(c1nnnn1C1CCCC1)N(Cc1cccs1)Cc1cc2cccc(C)c2[nH]c1=O (stereo not given),38.6% (active)
4,Cc1ccc(OCC(O)CN2CCN(CC(O)COc3ccc(C)cc3Cl)CC2)c(Cl)c1 (stereo not given),94.4% (active)
5,CCn1c(=O)cc(OCC(=O)NCCCN2CCN(c3cccc(Cl)c3)CC2)c2ccccc21,2.45% (inactive)
6,CC(C)(C)c1cc2cccnc2n1Cc1ccccc1,7.46% (inactive)
7,Cc1nc2cc(NC(=O)NCc3ccccc3)ccc2o1,12.9% (inactive)
8,CCOc1ccc(C(O)Cn2c(=N)n(CCN3CCCCC3)c3ccccc32)cc1 (stereo not given),7.31% (inactive)
9,COCCn1c(-c2ccc(OC)c(OC)c2)nc2ccccc21,-0.3% (inactive)
10,COC(=O)c1cc(NC(=O)C2C3C=CC(C3)C2C(=O)O)cc(C(=O)OC)c1 (stereo not given),6.4% (inactive)
11,CCC1(CC)Cc2ccccc2-c2nc3ccccc3c(=O)n21,8.32% (inactive)
12,CN(Cc1ccccc1)C(=O)CCNC(=O)Cn1cnc2ccccc2c1=O,32.8% (active)
13,O=C(CCn1c(=S)[nH]c2ccccc2c1=O)NCCCN1CCCC1=O,18.7% (inactive)
14,COCCn1nnnc1C(c1ccccc1Cl)N1CCN(c2ccccc2OC)CC1 (stereo not given),3.75% (inactive)
15,CCc1ccc(CNC(=O)CCc2nc(-c3cccs3)no2)cc1,7.1% (inactive)
16,NC(=O)C1(N2CCCCC2)CCN(C2CC(=O)N(Cc3ccc(N4CCCC4=O)cc3)C2=O)CC1 (stereo not given),10.8% (inactive)
17,CCCOc1ccc(C2c3c(oc4cc(C)c(C)cc4c3=O)C(=O)N2CCCN2CCOCC2)cc1 (stereo not given),42.7% (active)
18,CCOC(=O)c1c(CN2CCOCC2)n(-c2ccccc2)c2ccc(O)cc12,45.2% (active)
19,COc1cc(/C=C(/NC(=O)c2ccccc2)C(=O)Nc2cccc(O)c2)c([N+](=O)[O-])cc1OC,15.7% (inactive)
20,COCCNc1nc(-n2nc(C)cc2C)nc2sc3c(c12)CCCC3,31.4% (active)
21,COc1ccccc1N1CCN(C(=O)CN(Cc2ccc(Cl)cc2)S(C)(=O)=O)CC1,1.33% (inactive)
22,CCOC(=O)c1cnc(-c2ccccc2)nc1Oc1ccc(C)cc1,4.35% (inactive)
23,CC1(C)CC(=O)C2=C(C1)N=C1SCCC(=O)N1C2c1ccc(C(F)(F)F)cc1 (stereo not given),10.4% (inactive)
24,CCCSc1nsc(N)n1,3.53% (inactive)
25,Cc1cccc(C)c1NC(=O)CCS(=O)(=O)c1cccc2nsnc12,9.17% (inactive)

row,Structure (SMILES),inhibition
1,Cc1ccccc1C(OCC(O)CN1CCCCC1CCO)c1ccccc1 (stereo not given),30.4% (active)
2,CCOc1ccc(N=C2SC(C(=O)O)CC(=O)N2C)cc1 (stereo not given),-1.43% (inactive)
3,CCNC(=S)Nc1cccc(Cl)c1C,3.81% (inactive)
4,CN1C(=O)C(CC(N)=O)N(NC(=O)c2ccc(Cl)cc2)C1=S (stereo not given),-2.73% (inactive)
5,CC(C)C(C)NC(=O)COc1ncnc2ccccc12 (stereo not given),27.4% (inactive)
6,Cc1ccc(/C=N\n2c(-c3ccccc3)n[nH]c2=S)s1,6.75% (inactive)
7,CCOC(=O)c1c(-c2ccccc2)csc1NC(=S)NC(=O)c1ccccc1,15.1% (inactive)
8,CCn1c(SCCC(C)C)nnc1-c1c[nH]c2ccccc12,56.1% (active)
9,O=c1cc(N2CCN(Cc3ccccc3)CC2)c(-c2ccccc2)n[nH]1,23.1% (inactive)
10,CCCn1c(SCC(=O)c2ccc3c(c2)OCCO3)nnc1C(C)C,43.7% (active)
11,O=C(CSCc1ccc(Br)cc1)Nc1ccc(S(=O)(=O)N2CCCCCC2)cc1,6.87% (inactive)
12,Cc1cc(C)n(-c2nc(SCC(=O)N3CCCC3)c3c4c(sc3n2)CCCC4)n1,24.5% (inactive)
13,Cc1cc(/C=C2/SC(=O)N(CC(=O)OC(C)C)C2=O)c(C)n1C,-3.79% (inactive)
14,O=C(COc1ccc(Cl)cc1)Nc1ccccc1CO,36.8% (active)
15,CCOC(=O)Nc1ccc(NC(=O)OCC)cc1,3.65% (inactive)
16,Cc1ccc(CNC(=O)c2ccccc2CCc2ccccc2)cc1,35.3% (active)
17,O=C(Nc1sc2c(c1-c1nc3ccccc3[nH]1)CCCC2)C1CC1,3.43% (inactive)
18,CN(C)c1ccc(/C=C2\NC(=S)N(Cc3ccccc3)C2=O)cc1,21% (inactive)
19,CN1C2CCC1/C(=C\c1ccccc1Cl)C(=O)/C2=C\c1ccccc1Cl,25.3% (inactive)
20,COc1ccc(/C(O)=C2\C(=O)C(=O)N(Cc3ccco3)C2c2ccc(OC)cc2OC)cc1 (stereo not given),-3.5% (inactive)
21,Fc1ccccc1/C=C1\CCCC2=C1Nc1ncnn1C2c1ccccc1F (stereo not given),35.8% (active)
22,CS(=O)(=O)NCc1ccc(C(=O)NCc2ccccc2)cc1,8.59% (inactive)
23,Cc1ccccc1OC/C(O)=C(\C#N)c1nc2ccccc2[nH]1,48.1% (active)
24,Cc1ccc(Oc2ccc(N)cc2)cc1,28.3% (inactive)
25,O=C(CCCN1C(=O)c2cccc3cccc(c23)C1=O)N1CCN(Cc2ccc3c(c2)OCO3)CC1,13.6% (inactive)

row,Structure (SMILES),inhibition
1,COc1ccc(C(C#N)Nc2ccc(C)cc2)cc1 (stereo not given),1.82% (inactive)
2,Cc1cccc(OCc2nnc(SCn3nnc4ccccc4c3=O)o2)c1,36.4% (active)
3,CCOc1ccc2nc(N3CCCN(C(=O)Nc4ccccc4C)CC3)c(C#N)cc2c1,56.8% (active)
4,Cc1cc(C)n2nc(C(=O)NC(C)(C)C)nc2n1,4.47% (inactive)
5,N/C(=N\OC(=O)c1cc(-c2ccccc2)nc2ccccc12)c1ccncc1,13.9% (inactive)
6,COCCNC(=O)Cn1cc2c(n1)CCCCC2,2.72% (inactive)
7,Cc1cc(C)c2nc(NC(=O)c3ccc4c(c3)OCO4)sc2c1,21.3% (inactive)
8,CN=C1S/C(=C\c2ccc(Sc3ccc(Cl)cc3)o2)C(=O)N1C,-6.09% (inactive)
9,ONC(=Nc1ccccc1)c1ccccc1Cl,24.2% (inactive)
10,COC(=O)c1cc(OC)ccc1-c1ccc(OC)cc1,18.8% (inactive)
11,CC(C)Cn1c(N)c(C(=O)NCc2cccs2)c2nc3ccccc3nc21,35.7% (active)
12,O=C(NC1CCCCC1)N1CCc2[nH]c3ccccc3c2C1,-9.69% (inactive)
13,CCCn1c(SCC(=O)Nc2c(C)cccc2C)nnc1C(C)C,-4.88% (inactive)
14,CC(=O)Nc1cccc(/C(C)=N/NC(=O)c2ccccc2Cl)c1,5.79% (inactive)
15,CN(C)S(=O)(=O)c1ccc(N2CCCC2)c(C(=O)NCc2ccccc2)c1,4.17% (inactive)
16,O=C(c1cccc2ccccc12)N1CCN(c2ccccc2F)CC1,13.7% (inactive)
17,O=C(NC1CCN(Cc2ccccc2)CC1)c1ccccc1F,6.56% (inactive)
18,Cc1[nH]nc(-c2ccc(OCc3cnn(-c4ccccc4)c3)cc2O)c1Oc1ccc(Cl)cc1,0% (inactive)
19,CCC(c1nnnn1Cc1ccco1)N(Cc1cc2cc(OC)ccc2[nH]c1=O)C1CCCCC1 (stereo not given),29.9% (inactive)
20,CCOC(=O)N1CCN(C(=O)Cc2ccc(-n3c(=S)[nH]c4ccccc4c3=O)cc2)CC1,-2.12% (inactive)
21,CCCCC(=O)Nc1nc(C)c(-c2csc(Nc3ccc(Cl)cc3)n2)s1,1.53% (inactive)
22,COc1cc(OC)cc(C(=O)NC2CCN(C(=O)N3c4ccccc4Sc4ccccc43)CC2)c1,4.32% (inactive)
23,C=C(C)COc1ccc(-c2n[nH]c(C)c2-c2ccccc2OC)c(O)c1,7.96% (inactive)
24,NC(N)=N/N=C/c1ccc(OCc2ccc(Cl)cc2Cl)cc1,67.2% (active)
25,Cc1cccc(-n2cnc(C(=O)Nc3cccnc3)c2)n1,31.6% (active)

row,Structure (SMILES),inhibition
1,CC(=O)c1cc2c(cc1NC(=O)CN1CCCCCC1)OCO2,5.16% (inactive)
2,Cc1ccccc1NC(=S)Nc1cccc([N+](=O)[O-])c1,-0.57% (inactive)
3,COc1ccc(C(=O)CN(C(=O)c2ccc(Cl)cc2)N2C(=O)c3ccccc3C2=O)cc1,-4.1% (inactive)
4,C=CCNc1nc(N)c(C(=C(C#N)C#N)c2ccccc2)s1,5.44% (inactive)
5,CN(C)/C(CN1CCCCC1)=C1\N=C(c2ccccc2)OC1=O,11.8% (inactive)
6,CCCn1c(SCC(N)=O)nnc1C(C)C,5.31% (inactive)
7,CCOc1c(Cl)cc(/C=N/O)cc1OC,-0.28% (inactive)
8,O=C(CCc1ccc(S(=O)(=O)NC2CCCCC2)cc1)NCc1ccccc1,1.21% (inactive)
9,CCC(=O)NC(NCC1CCCO1)C(Cl)(Cl)Cl (stereo not given),-2.21% (inactive)
10,CCOc1cc2[nH]c(=O)n(CCC(=O)NCc3ccc(OC)cc3)c(=O)c2cc1OCC,-0.15% (inactive)
11,CCNc1nc(N)nc(-c2cc(Cl)ccc2OC)n1,-4.76% (inactive)
12,O=C(Nc1ccc2c(c1)OCCO2)c1cnccn1,14.2% (inactive)
13,COC(=O)Cc1cc(=O)n(-c2nc3ccccc3s2)[nH]1,11.8% (inactive)
14,O=C(OCN1C(=O)c2ccccc2C1=O)/C(=C\c1ccco1)NC(=O)c1ccccc1,-11.4% (inactive)
15,O=C(CSc1nc(-c2ccco2)cc(C(F)(F)F)n1)N1CCc2ccccc2C1,30.3% (active)
16,COc1ccc(Nc2nc(-c3ccccc3)cs2)cc1,6.6% (inactive)
17,Cc1ccc(S(=O)(=O)NCC(=O)N2CCN(c3ccccn3)CC2)cc1,2.13% (inactive)
18,Cc1nc2ccccc2c2oc(C(=O)NCCCN3CCC(C)CC3)cc12,38.5% (active)
19,CCOC(=O)C1Cn2c(nc3c(c2=O)C(C)(CC)Cc2ccccc2-3)S1 (stereo not given),39.9% (active)
20,COc1cc(Cl)c(S(=O)(=O)N2CCN(Cc3ccc4c(c3)OCO4)CC2)cc1Cl,60.2% (active)
21,CCn1cc(C(=O)N2CCN(Cc3ccc4c(c3)OCO4)CC2)c2cc(OC)c(OC)cc2c1=O,-2.75% (inactive)
22,CCC(O)CNc1nc(-n2nc(C)cc2C)nc2sc3c(c12)CC(C)(C)OC3 (stereo not given),-1.72% (inactive)
23,CCc1nc(Nc2ccc3nccnc3c2)c2oc3ccccc3c2n1,4.28% (inactive)
24,CCN(CC)CC(=O)c1c[nH]c2ccc(OC)cc12,15.9% (inactive)
25,CC1CN(c2nc(-c3ccccc3)nnc2-c2ccccc2)CC(C)O1 (stereo not given),31.6% (active)

# — PubChem BioAssay AID738 (SRMLSC, 2007)
